Assay outcomes from PubChem BioAssay.
TDP43 rescue – TDP-43 toxicity inhibition in yeast | TDP-43 expressing yeast growth rescue, BacTiter-Glo, 24 h | Potency, µM (series often up to 46.1 µM), inactives show top-dose growth rescue (activation), usual class: activators | 410,000 tested, 1.8% active | AID 652104; also: % of control where 0% means no effect; nearly all actives have a fitted effect of over 50% in size
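Yeast cells expressing TDP-43 under galactose induction are exposed to compounds for 24 hr at 30 deg C. BacTiter-Glo luminescence measures growth, so protective compounds score as activators.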
aSyn rescue – rescues yeast growth from alpha-synuclein toxicity. Yeast expressing alpha-synuclein, growth rescue, BacTiter-Glo, 24 h. Potency, µM (top dose mostly 46.1 µM), for the others: top-dose growth rescue (activation), usual class: activators. 370,000 tested, 0.14% active. AID 652106; also: % of control where 0% means no effect; nearly all actives have a fitted effect of over 65% in size
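Galactose-induced alpha-syn yeast (OD600=0.02, raffinose-pregrown) + pinned cpd, 24 hr, 30 deg C; growth by BacTiter-Glo luminescence. Growth restoration scores as activation.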
Mito fusion yeast – inhibitors of mitochondrial division or activators of mitochondrial fusion; S. cerevisiae fusion-defective mutant growth rescue, CellTiterGlo 48 h; Potency, µM (top dose mostly 46.1 µM), for the others: at the top dose growth rescue (activation), actives largely listed as activators; 320,000 tested, 0.23% active; AID 485298; also: % of control where 0% means no effect; nearly all actives have a fitted effect of over 45% in size
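Temperature-sensitive fusion-defective S. cerevisiae (e.g. fzo1-1, mgm1-5) were grown with compound in YPEG medium (3% ethanol, 3% glycerol) for 48 hours at 37C. Growth rescue was measured as viability by CellTiterGlo luminescence after 10 minutes at ambient.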
Abeta yeast res – A-beta toxicity reversal in yeast; Potency, µM (doses to about 46.1 µM), most hits filed as activators; 410,000 tested, 0.063% active; AID 1347071; yeast expressing A-beta42, growth rescue, OD600, 48 h; response scale: 0% DMSO, 100% iron-clioquinol control; also: nearly all actives have a fitted effect of over 55% in size
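Yeast growth medium received pinned compounds, then yeast cells expressing toxic A-beta were added; plates incubated at 30 C for 48 hr. Growth read as absorbance at 600 nm, normalized to DMSO and equimolar FeCl3 plus clioquinol controls.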
FUS yeast rescue – FUS proteinopathy suppression in yeast. S. cerevisiae FUS-expressing, growth rescue, OD600, 24 h. Potency, µM (series often up to 76.6 µM), hits mostly activators. 390,000 tested, 0.24% active. AID 1347120;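 also: plate controls were DMSO vehicle for no effect and reference control for full effect; nearly all actives have a fitted effect of over 55% in size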
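Quantitative HTS measuring growth restoration of FUS-toxic yeast. Galactose-induced cells (OD 0.005) were exposed 24hr at 30C to compounds at several concentrations, then absorbance at 600 nm was recorded.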
Starred values were filed as active, the others as inactive; [ ] = another dose, or the depositor's remark. This is a sample that favours compounds with a hit; in the whole collection about 2.2% have one here. Calls follow the shape of the dose curve; as a rule, active = well fitted curve in the direction sought with a large enough effect; inconclusive = small, poorly fitted or top-dose-only effect, or another doubt; inactive = no such curve, though single readings can be large; an effect the other way counts as inactive or inconclusive. Potency is read from the fitted curve at half-maximal effect.

What do the screens show for `S=C(NCc1ccccc1)NCc1cccc(Cl)c1`?
TDP43 rescue: 29.2%; aSyn rescue: 2.6%; Mito fusion yeast: -11.3%; Abeta yeast res: 14.1µM*; FUS yeast rescue: inactive

How did O=C(CSc1ncnc2nc[nH]c12)c1ccccc1 do in these assays?
TDP43 rescue: -7.5%; aSyn rescue: -2.1%; Mito fusion yeast: -0.4%; Abeta yeast res: inactive; FUS yeast rescue: inactive

How did CC(Sc1nnnn1C)C(=O)Nc1ccc(Oc2ccccc2)cc1 (configuration not stated) do in these assays?
TDP43 rescue: 15.8µM*; aSyn rescue: 0.5%; Mito fusion yeast: 20.1%; Abeta yeast res: inactive; FUS yeast rescue: inactive

Results for Cc1cc(Cl)ccc1C1=CC(=O)C[C@H](c2ccc(F)cc2)C1 ?
TDP43 rescue: 14.1µM*; aSyn rescue: -10.2%; Mito fusion yeast: inconclusive; Abeta yeast res: inactive; FUS yeast rescue: inactive

Results for Cc1cc(NC(=O)c2cc(-c3ccccc3Cl)nc3ccccc23)no1 ?
TDP43 rescue: 14.1µM*; aSyn rescue: 2.4%; Mito fusion yeast: 21.9%; Abeta yeast res: inactive; FUS yeast rescue: inactive

How did CC(C)Oc1ccc(F)cc1-c1cc(C(=O)NC2CCCCC2)[nH]n1 do in these assays?
TDP43 rescue: 15.8µM*; aSyn rescue: -6.7%; Abeta yeast res: inactive; FUS yeast rescue: inactive

How did CSc1ccc(NC(=O)C2CCN(c3ncccn3)CC2)cc1 do in these assays?
TDP43 rescue: 11.7%; Abeta yeast res: inactive; FUS yeast rescue: inactive

What do the screens show for `O=C(O)c1cc2cc(Oc3ccccc3)ccc2[nH]1`?
TDP43 rescue: 17.8µM*; aSyn rescue: -5.1%; Mito fusion yeast: 10.9%; Abeta yeast res: inactive; FUS yeast rescue: inactive

How did Clc1ccc(C(Cn2ccnc2)OCc2c(Cl)cccc2Cl)c(Cl)c1 (configuration not stated) do in these assays?
TDP43 rescue: inconclusive; aSyn rescue: inconclusive; Mito fusion yeast: 6.31µM*; Abeta yeast res: inactive; FUS yeast rescue: inactive

What do the screens show for `CCOC(=O)Nc1ccc2c(c1)N(C(=O)CCN(C)C)c1ccccc1S2`?
TDP43 rescue: 20µM*; aSyn rescue: 13.0%; Mito fusion yeast: -0.2%; Abeta yeast res: inactive; FUS yeast rescue: inactive

What do the screens show for `Nc1c2c(nc3sc4c(c13)CCCC4)-c1ccccc1CC2`?
TDP43 rescue: 2.51µM*; aSyn rescue: -6.6%; Mito fusion yeast: -5.9%; Abeta yeast res: inactive; FUS yeast rescue: inactive

How did C=CCN(CC=C)C(=S)NC(=O)c1ccc(-c2ccccc2)cc1 do in these assays?
TDP43 rescue: 12.6µM*; aSyn rescue: inconclusive; Mito fusion yeast: 7.5%; Abeta yeast res: inactive

Results for O=[N+]([O-])c1cccc(-c2csc(Nc3ccccc3)n2)c1 ?
TDP43 rescue: -88.7%; aSyn rescue: -30.0%; Mito fusion yeast: -14.8%; Abeta yeast res: inactive; FUS yeast rescue: inactive

Results for Cc1ccsc1CCN1C(=O)N(c2ccccc2)C(=O)C1CC(=O)Nc1ccc(Cl)cc1 (configuration not stated) ?
TDP43 rescue: 15.9%; Abeta yeast res: inactive; FUS yeast rescue: inconclusive

What do the screens show for `Cc1ccc(C)c(N2CCN(c3ncnc4c3cnn4-c3ccccc3)CC2)c1`?
TDP43 rescue: -4.7%; aSyn rescue: 0.9%; Mito fusion yeast: -2.4%; Abeta yeast res: inactive; FUS yeast rescue: inactive

Results for COc1ccc([C@H]2CC(=O)C=C(c3ccccc3OC)C2)cc1OC ?
TDP43 rescue: 20µM*; aSyn rescue: 8.6%; Mito fusion yeast: 10.1%; Abeta yeast res: inactive; FUS yeast rescue: inactive

Results for O=C(OCc1cccc(Cl)c1)c1cc([N+](=O)[O-])ccc1N1CCOCC1 ?
TDP43 rescue: 20µM*; aSyn rescue: 3.7%; Mito fusion yeast: 9.2%; Abeta yeast res: inactive; FUS yeast rescue: inactive

Results for CC(SCc1ccccc1)C(=O)Nc1ccccc1-c1ccccc1 (configuration not stated) ?
TDP43 rescue: -24.7%; aSyn rescue: -0.9%; Mito fusion yeast: 16.5%; Abeta yeast res: inactive; FUS yeast rescue: 17.8µM*

How did Cc1ccc(-c2ccc(C(=O)Nc3ccccc3)o2)c2ccccc12 do in these assays?
TDP43 rescue: 26.5%; aSyn rescue: 9.1%; Mito fusion yeast: inconclusive; Abeta yeast res: inactive; FUS yeast rescue: inactive

What do the screens show for `CCc1cc(C(=O)Cc2ccc(F)cc2)c(O)cc1O`?
TDP43 rescue: 12.6µM*; aSyn rescue: 8.3%; Mito fusion yeast: inconclusive; Abeta yeast res: inactive; FUS yeast rescue: inactive

Results for Cc1ccc(S(=O)(=O)N2CCN(c3nc(-n4ccnn4)nc4ccccc34)CC2)cc1 ?
aSyn rescue: -4.8%

What do the screens show for `O=C(NCc1ccccc1Cl)C(=O)NCC(c1cccs1)S(=O)(=O)c1cccs1` (configuration not stated)?
TDP43 rescue: 5.2%; Abeta yeast res: inconclusive; FUS yeast rescue: inactive

What do the screens show for `CN(C(=O)c1ccccc1OCc1ccc(Cl)cc1)c1ccccc1`?
TDP43 rescue: -5.3%; aSyn rescue: 0.5%; Mito fusion yeast: 1.5%; Abeta yeast res: inactive; FUS yeast rescue: inactive

What do the screens show for `Cc1c(Cl)cccc1-n1ncc(C(=O)N2CCN(C)CC2)c1C1CCN(C(=O)OC(C)(C)C)CC1`?
TDP43 rescue: 13.8%; Abeta yeast res: inactive; FUS yeast rescue: inactive

How did Cc1ccc(OCC(=O)Nc2ccc(S(=O)(=O)N3CCCCC3)cc2)c([N+](=O)[O-])n1 do in these assays?
TDP43 rescue: -17.7%[0.397 µM]; aSyn rescue: 0.8%; Mito fusion yeast: -4.2%; Abeta yeast res: inactive; FUS yeast rescue: inactive

How did NC(=S)N=Nc1ccc(O)cc1 do in these assays?
TDP43 rescue: 12.6µM*; aSyn rescue: -15.4%; Abeta yeast res: inactive

What do the screens show for `Cc1nn(Cc2ccc(F)cc2)c(C)c1NC(=O)c1cnn2c1NC(c1cccs1)CC2C(F)(F)F` (configuration not stated)?
TDP43 rescue: -1.7%; aSyn rescue: -0.2%; Mito fusion yeast: 0.3%; Abeta yeast res: inactive; FUS yeast rescue: 28.2µM*

What do the screens show for `COc1ccc(C)cc1NC(=O)Cn1c(=O)oc2ccccc21`?
TDP43 rescue: -18.2%; aSyn rescue: -4.4%; Mito fusion yeast: 11.5%; Abeta yeast res: inactive; FUS yeast rescue: inactive

What do the screens show for `Cc1cc(C)n2nc(NCc3cccc(Br)c3)nc2n1`?
TDP43 rescue: 14.1µM*; aSyn rescue: 1.6%; Mito fusion yeast: -1.5%; Abeta yeast res: inactive; FUS yeast rescue: inactive

What do the screens show for `COc1ccc(NC(=O)c2cc(-c3cc(F)ccc3OC)n[nH]2)c(C)c1`?
TDP43 rescue: 22.4µM*; aSyn rescue: -1.8%; Abeta yeast res: inactive; FUS yeast rescue: inactive
